Assay [1] relates to GAK. Further details: species or system human, MV4-11 + K-562 + COLO205 + SK-N-BE2 + OVCAR-8. The settings on record: read-out: apparent Kd, n = 1.
In assay [2] the test system is PKN3. More on the design: species or system human, MV4-11 + K-562 + COLO205 + SK-N-BE2 + OVCAR-8. As to conditions: read-out: apparent Kd, n = 1.
Assay [3] has as its system PKN3. As to conditions: hek293t cells.
In assay [4] the target is Q6ZSR9 (human, UniProt Q6ZSR9). Further details: species or system MV4-11 + K-562 + COLO205 + SK-N-BE2 + OVCAR-8. The settings on record: read-out: apparent Kd, n = 1.
Sequence of Q6ZSR9 (Q6ZSR9 whole entry, looked up): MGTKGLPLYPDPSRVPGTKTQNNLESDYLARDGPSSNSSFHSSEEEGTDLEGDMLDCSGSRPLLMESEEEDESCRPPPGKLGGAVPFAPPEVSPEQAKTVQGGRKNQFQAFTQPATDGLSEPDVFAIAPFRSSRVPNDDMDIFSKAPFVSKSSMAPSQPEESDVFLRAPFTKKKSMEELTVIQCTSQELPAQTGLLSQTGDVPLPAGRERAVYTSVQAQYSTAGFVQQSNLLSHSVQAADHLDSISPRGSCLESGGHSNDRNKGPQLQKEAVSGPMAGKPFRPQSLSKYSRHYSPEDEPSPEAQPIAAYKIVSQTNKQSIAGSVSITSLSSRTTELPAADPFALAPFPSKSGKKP
Assay [5] deals with SIK2. More on the design: species or system human, MV4-11 + K-562 + COLO205 + SK-N-BE2 + OVCAR-8. The settings on record: read-out: apparent Kd, n = 1.
Assay [6] deals with RET. More on the design: species or system human, MV4-11 + K-562 + COLO205 + SK-N-BE2 + OVCAR-8. As to conditions: read-out: apparent Kd, n = 1.
Assay [7] deals with GSK3A. Further details: species or system human, MV4-11 + K-562 + COLO205 + SK-N-BE2 + OVCAR-8. As to conditions: read-out: apparent Kd, n = 1.
Assay [8] has as its system GSK3B. More on the design: species or system human, MV4-11 + K-562 + COLO205 + SK-N-BE2 + OVCAR-8. As to conditions: read-out: apparent Kd, n = 1.
Assay [9] concerns PAK4. More on the design: species or system human, MV4-11 + K-562 + COLO205 + SK-N-BE2 + OVCAR-8. As to conditions: read-out: apparent Kd, n = 1.
In assay [10] the test system is PKN1. More on the design: species or system human, MV4-11 + K-562 + COLO205 + SK-N-BE2 + OVCAR-8. As to conditions: read-out: apparent Kd, n = 1.
For assay [11], the system named is CSNK2A1;CSNK2A3. Further details: species or system human, MV4-11 + K-562 + COLO205 + SK-N-BE2 + OVCAR-8. As to conditions: read-out: apparent Kd, n = 1.
The subject of assay [12] is CSNK2A2. Further details: species or system human, MV4-11 + K-562 + COLO205 + SK-N-BE2 + OVCAR-8. As to conditions: read-out: apparent Kd, n = 1.
The subject of assay [13] is AAK1. More on the design: species or system human, MV4-11 + K-562 + COLO205 + SK-N-BE2 + OVCAR-8. The settings on record: read-out: apparent Kd, n = 1.
The test system of assay [14] is BMP2K. Further details: species or system human, MV4-11 + K-562 + COLO205 + SK-N-BE2 + OVCAR-8. As to conditions: read-out: apparent Kd, n = 1.
Assay [15] has as its system CLK1. Further details: species or system human, MV4-11 + K-562 + COLO205 + SK-N-BE2 + OVCAR-8. As to conditions: read-out: apparent Kd, n = 1.
The subject of assay [16] is CLK4. More on the design: species or system human, MV4-11 + K-562 + COLO205 + SK-N-BE2 + OVCAR-8. The settings on record: read-out: apparent Kd, n = 1.
Assay [17] deals with FLT4. More on the design: species or system human, MV4-11 + K-562 + COLO205 + SK-N-BE2 + OVCAR-8. The settings on record: read-out: apparent Kd, n = 1.
Assay [18] concerns MELK. More on the design: species or system human, MV4-11 + K-562 + COLO205 + SK-N-BE2 + OVCAR-8. The settings on record: read-out: apparent Kd; compound concentrations: 100 nM and 1000 nM (sheet 'Samples'), CATDS: 8.4068419636258301E-3; n = 1.
In assay [19] the test system is NUAK1. More on the design: species or system human, MV4-11 + K-562 + COLO205 + SK-N-BE2 + OVCAR-8. The settings on record: read-out: apparent Kd; compound concentrations: 100 nM and 1000 nM (sheet 'Samples'), CATDS: 1.3178024386402599E-2; n = 1.
Where [20] appears, read: compound concentrations:100 nM and 1000 nM (sheet 'Samples').

pIC50: −log10 of the molar value. Where two headings read alike, the source gives them in different places.
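Wherever pIC50 is given: NanoBRET target engagement in HEK293T cells transiently expressing full-length PKN3 with C-terminal NanoLuc, displacement of fluorescent tracer K5 (500 nM), BRET read after 2 h equilibration at 37 °C.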

As for `COc1cccc2c(-c3ccncc3)c(-c3ccc(F)cc3)nn12` [GW468513X], the potency estimated from few doses is 615 nM in [1] (compound concentrations: 100 nM and 1000 nM (sheet 'Samples'), CATDS: 4.7773336245273197E-2); 427 nM in assay [2] (compound concentrations: 100 nM and 1000 nM (sheet 'Samples'), CATDS: 5.3563953975551901E-2). Besides, the pIC50 in assay [3] (read-out: Average, SD, n = 3) is 6.04; in assay [3] (read-out: Rep 1), 5.68; in assay [3] (read-out: Rep 2), 6.26; in assay [3] (read-out: Rep 4), 7.13.

Take `Cc1cccc2c(-c3ccncn3)c(-c3ccc(F)cc3)nn12` [GW515532X]: the potency estimated from few doses in assay [2] (compound concentrations: 100 nM and 1000 nM (sheet 'Samples'), CATDS: 0.37134711180045199) was 663 nM. In addition, the pIC50 in assay [3] (read-out: Average, SD, n = 3) was 4.57; in [3] (read-out: Rep 1), 4.10; in assay [3] (read-out: Rep 2), 6.04; in assay [3] (read-out: Rep 4) it was 6.59.

As to `CCn1c(-c2nonc2N)nc2c(C#CC(C)(C)O)nc(CN3CCCC3)cc21` [GSK1000163A], the potency estimated from few doses is 558 nM in [2] (compound concentrations: 100 nM and 1000 nM (sheet 'Samples'), CATDS: 0.30633787059967998); 2130 nM in assay [4] (compound concentrations: 100 nM and 1000 nM (sheet 'Samples'), CATDS: 0.15882546471257). For the same compound, the pIC50 is 5.16 in assay [3] (read-out: Average, SD, n = 4); 4.95 in assay [3] (read-out: Rep 1); 5.04 in assay [3] (read-out: Rep 2); 5.21 in [3] (read-out: Rep 3); 5.84 in [3] (read-out: Rep 4).

As to `CCOc1nccc2c1nc(-c1nonc1N)n2CC` [SB-737198], the potency estimated from few doses in assay [2] (compound concentrations: 100 nM and 1000 nM (sheet 'Samples'), CATDS: 0.243522946677111) is 869 nM; in [5] (compound concentrations: 100 nM and 1000 nM (sheet 'Samples'), CATDS: 0.197359346007206), 1500 nM. The pIC50 was less than 4.30 in assay [3] (read-out: Average, n = 4); less than 4.30 in assay [3] (read-out: Rep 1); less than 4.30 in [3] (read-out: Rep 2); less than 4.30 in [3] (read-out: Rep 3); less than 4.30 in [3] (read-out: Rep 4).

`CCn1c(-c2nonc2N)nc2c(-c3ccccc3)ncc(OCCCN)c21.CCn1c(-c2nonc2N)nc2c(-c3ccccc3)ncc(OCCCN)c21.O=C(O)C(F)(F)F.O=C(O)C(F)(F)F` [GSK260205A]: the potency estimated from few doses is 1380 nM in [1] (compound concentrations: 100 nM and 1000 nM (sheet 'Samples'), CATDS: 2.96050281932086E-2); 1.1 nM in [2] (compound concentrations: 100 nM and 1000 nM (sheet 'Samples'), CATDS: 0.85080270266883096); 99.7 nM in assay [6] (compound concentrations: 100 nM and 1000 nM (sheet 'Samples'), CATDS: 8.7615337764420001E-2). Besides, the pIC50 was 7.65 in [3] (read-out: Average, SD, n = 4); 7.13 in assay [3] (read-out: Rep 1); 8.21 in assay [3] (read-out: Rep 2); 8.21 in assay [3] (read-out: Rep 3); 8.47 in [3] (read-out: Rep 4).

`CCn1c(-c2nonc2N)nc2c(C#CC(C)(C)O)nc(OCCN)cc21.CCn1c(-c2nonc2N)nc2c(C#CC(C)(C)O)nc(OCCN)cc21.Cl.Cl` [GSK902056A]: the potency estimated from few doses was 113 nM in assay [7] (setting [20]), 136 nM in assay [8] (setting [20]), 677 nM in [9] (setting [20]) and 85 nM in [10] (setting [20]). Also, the pIC50 was 7.00 in assay [3] (read-out: Average, SD, n = 4); 6.63 in assay [3] (read-out: Rep 1); 7.25 in assay [3] (read-out: Rep 2); 7.57 in [3] (read-out: Rep 3); 7.10 in assay [3] (read-out: Rep 4).

With `O=C1N=C(Nc2ccccc2)S/C1=C\c1ccc2ncccc2c1` [RO4493940-000], the potency estimated from few doses is 291 nM in assay [11] (compound concentrations: 100 nM and 1000 nM (sheet 'Samples'), CATDS: 0.36155727747203598); 203 nM in assay [12] (compound concentrations: 100 nM and 1000 nM (sheet 'Samples'), CATDS: 0.44448936869789302).

Regarding `COc1cc(Nc2ncc3c(C)nc(-c4cc5ccccc5[nH]4)n3n2)cc(OC)c1OC` [GW869516X], the potency estimated from few doses in assay [11] (compound concentrations: 100 nM and 1000 nM (sheet 'Samples'), CATDS: 0.461357463552929) is 78.3 nM; in [12] (compound concentrations: 100 nM and 1000 nM (sheet 'Samples'), CATDS: 0.54570756078054605) it was 55.8 nM.

Turning to `CN1C[C@@H]2Cn3c(c(C4=C(c5cn(C)c6ccccc56)C(=O)NC4=O)c4ccccc43)C[C@H]2C1.Cl` [RO0320234-001], the potency estimated from few doses in assay [13] (setting [20]) is 403 nM; in assay [14] (setting [20]) it was 933 nM; in assay [15] (setting [20]), 162 nM; in assay [16] (setting [20]), 500 nM; in [11] (setting [20]) it was 836 nM; in assay [12] (setting [20]), 784 nM. Further, the potency estimated from few doses in assay [17] (setting [20]) is 878 nM; in [1] (setting [20]) it was 186 nM; in assay [7] (setting [20]) it was 99 nM; in assay [8] (setting [20]), 50.7 nM; in assay [9] (setting [20]), 558 nM; in [10] (setting [20]), 1970 nM. Also, the potency estimated from few doses in assay [2] (setting [20]) is 1500 nM; in assay [4] (setting [20]) it was 533 nM; in assay [6] (setting [20]), 371 nM; in assay [5] (setting [20]), 230 nM.

On to `CONC1=NC(=O)/C(=C/c2ccc3ncccc3c2)S1` [RO4613269-000], for which the potency estimated from few doses is 58.1 nM in assay [11] (compound concentrations: 100 nM and 1000 nM (sheet 'Samples'), CATDS: 0.42776292921510001); 56.8 nM in assay [12] (compound concentrations: 100 nM and 1000 nM (sheet 'Samples'), CATDS: 0.433008345682735).

For `Clc1cc(Cl)cc(Nc2ccnc(Nc3cc(Cl)cc(Cl)c3)n2)c1` [GSK175726A], the potency estimated from few doses was 460 nM in assay [13] (compound concentrations: 100 nM and 1000 nM (sheet 'Samples'), CATDS: 1.17801193164304E-2); 1240 nM in [14] (compound concentrations: 100 nM and 1000 nM (sheet 'Samples'), CATDS: 9.0184479884945195E-3); 111 nM in [15] (compound concentrations: 100 nM and 1000 nM (sheet 'Samples'), CATDS: 2.2055974074076602E-2); 338 nM in assay [16] (compound concentrations: 100 nM and 1000 nM (sheet 'Samples'), CATDS: 1.3138431378969501E-2); 672 nM in assay [11] (compound concentrations: 100 nM and 1000 nM (sheet 'Samples'), CATDS: 1.0484195430571001E-2); 671 nM in assay [12] (compound concentrations: 100 nM and 1000 nM (sheet 'Samples'), CATDS: 1.04904160104555E-2). Moreover, the potency estimated from few doses in assay [17] (compound concentrations: 100 nM and 1000 nM (sheet 'Samples'), CATDS: 8.8646184270887406E-3) is 1350 nM; in [1] (compound concentrations: 100 nM and 1000 nM (sheet 'Samples'), CATDS: 2.44642148870544E-2) it was 92.1 nM; in assay [7] (compound concentrations: 100 nM and 1000 nM (sheet 'Samples'), CATDS: 1.64548846246832E-2), 197 nM; in [8] (compound concentrations: 100 nM and 1000 nM (sheet 'Samples'), CATDS: 1.50283486353895E-2) it was 242 nM; in [18], 1790 nM; in assay [19] it was 335 nM. Besides, the potency estimated from few doses in [9] (compound concentrations: 100 nM and 1000 nM (sheet 'Samples'), CATDS: 1.1864346361446201E-2) is 450 nM; in assay [10] (compound concentrations: 100 nM and 1000 nM (sheet 'Samples'), CATDS: 8.1278223120285105E-3), 2200 nM; in [2] (compound concentrations: 100 nM and 1000 nM (sheet 'Samples'), CATDS: 9.6016767734474606E-3) it was 940 nM; in assay [4] (compound concentrations: 100 nM and 1000 nM (sheet 'Samples'), CATDS: 1.1627061095110299E-2), 479 nM; in assay [6] (compound concentrations: 100 nM and 1000 nM (sheet 'Samples'), CATDS: 1.2674098851270001E-2) it was 373 nM; in assay [5] (compound concentrations: 100 nM and 1000 nM (sheet 'Samples'), CATDS: 1.3915634821930201E-2), 291 nM.

These data come from article PMC11062922 (Nature Chemical Biology, 2023).
